Test results as given in ChEMBL document CHEMBL3988442, “University of Dundee, Small-Polar-MMV Screening Library” (2021).
The whole screen tested about 48,000 compounds, of which about 13,000 (27%) showed an effect of 50% or more. Some of the results follow.

Each compound was assayed on Wolbachia pipientis (assay: Anti-Wolbachia Cell-Based Screen). Conditions: 5 µM.
Assay type: functional
Parameters: scale not given: in the data most compounds retested in dose-response had high values

Structure (SMILES) | Percent Effect [%]
Cc1nn(C)c2ncnc(N(C)CC3CCN(CC(C)C)C3)c12 (stereo unspecified) | -20.38
COc1cccc(S(=O)(=O)NC(=O)COC2CCCC2)c1 | 0.104
COCC(=O)N1CC[C@@H](N2CCOCC2)[C@@H]1Cc1ccccc1 | -5.655
CCC(CC)C(=O)NCCc1ccn(-c2ccccc2)n1 | 133.4
CCc1cnc(N2CC[C@H]3[C@@H]2CCC(=O)N3c2ccccc2)nc1.O=C(O)C(F)(F)F | 97.82
Cc1cnc(C(=O)N2C[C@H]3CN(Cc4cccs4)C[C@H]3C2)cn1 | 71.69
COCCN1CCN(Cc2ccc(C(C)=O)cc2)[C@H]2CS(=O)(=O)C[C@H]21 | -2.157
CCOc1cc2c(cc1CN1CCC3(CC1)CNC(=O)C3)CCC2 | 89
COc1ncc(CN(CCN(C)C)Cc2ccc(C)s2)cn1 | 7.179
COc1ccccc1CC1CCCN(C(=O)c2nccnc2N)C1 (stereo unspecified) | 7.342
O=c1[nH]nc(CNc2cncc(Br)c2)[nH]1 | -1.101
CS(=O)(=O)CCCNc1cccc(COC2CCCCC2)c1 | 108.4
O=C(O)[C@]12CCCN(Cc3nccs3)[C@@H]1CCN(c1cnccn1)C2 | 6.87
CSCCNC(=O)c1cc(Br)cn1C(C)C | -6.324
O=C1CCCN1CCCN1CCCC1Cn1cccn1 (stereo unspecified) | 2.247
COc1cc2[nH]c(=O)c(CN3CCCC(CO)C3)cc2c(OC)c1OC (stereo unspecified) | 1.788
O=C(c1ccsc1)N1C[C@@H](CN2CCCC2)[C@@H](CO)C1 | 20.63
CSCCC(C)(O)CNC(=O)Nc1ccccc1C (stereo unspecified) | 6.778

Structure (SMILES) | Percent Effect [%]
COCCN1CCC(CNC(=O)C2(c3ccc(Br)cc3)CCCC2)C1 (stereo unspecified) | 150.6
Cc1cccc(C(=O)NCCNCC2CNc3ccnn3C2)c1 (stereo unspecified) | -9.397
CCc1cc(NCc2cc(CC(C)C)on2)n2nccc2n1 | -11.32
CCc1c(C)nc(N)nc1NCCSCc1[nH]cnc1C | -21.58
CCN(CC)C(=O)CCNC(=O)Cc1nc(-c2ccco2)oc1C | 11.44
COCC(=O)N1CC[C@@H]2CN(Cc3ccccc3)S(=O)(=O)[C@@H]2CC1 | -9.3
c1ccc2nc(N3CCCC3)c(NCc3nnc4n3CCC4)nc2c1 | -27.33
Cc1noc([C@H]2CC[C@@H]3[C@@H](CCN3c3ncccn3)O2)n1 | 101.9
N#CCSCCCN1CCN(C(=O)c2cccc(Cl)c2)CC1 | 87.64
CC(C)c1nc(C2CCCN(C(=O)CN3CCCNC3=O)C2)no1 (stereo unspecified) | 6.733
CCc1noc(C)c1C(=O)N1CCCC1c1c(C)nn(C)c1OC (stereo unspecified) | -9.828
CCC(CC)c1cc(C(=O)N2CCCC(n3cncn3)C2)on1 (stereo unspecified) | -3.018
COc1ccc(CN(C)C2CSCCSC2)c2cccnc12 | -27.46
Cc1cncc(C(=O)N2CCNCC2C(=O)NCc2ccncc2)c1 (stereo unspecified) | -0.08971
O=C1NC2(CCc3ccccc31)CCN(C(=O)c1ccncc1)C2 (stereo unspecified) | 94.99
O=C1c2cccnc2OC(CN2CCOCC2)CN1C1CCC1 (stereo unspecified) | 113.2
CC(C)(C)n1ncc2c(=O)[nH]c(N3CCC4(CCCCC4)C3)nc21 | -1.553
CC(=O)Nc1ccc2nc(-c3nccn3CCCN(C)C)ccc2c1 | 3.374
